17 compounds from PubChem BioAssay can be followed below.

Assay [1] concerns Human papillomavirus type 1a protein E7 (residues 44-93). The assay is described as follows: HPV1a E7 fragment binders on microarrays, primary screen, biochemical, small-molecule microarray, residues 44-93, 635 nm fluorescence (AID 1108).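 Note: E7 fragment applied at 1 µg/mL in TBST for 1 h at 4 C; score combines spot fluorescence with its signal to noise ratio.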 As to conditions: small-molecule microarray binding, fluorescence 635 nm; higher = more signal.
A short description of assay [2]: modulators of HCV replicon luciferase signal, primary screen, HCV replication inhibitor project, Huh7 cells, luciferase reporter (AID 1109).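 Note: huh7 hepatoma cells harbouring a luciferase neomycin HCV replicon reporter; luciferase luminescence as measure of HCV replicon replication; test concentration not given here.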 The note with it: 48 h, higher = more signal.
In assay [3] the target is Left-right determination factor 2 (Homo sapiens) (UniProt O00292). Nature of the assay: LEFTY2 binders on small-molecule microarrays, primary screen, biochemical, small-molecule microarray, 635 nm fluorescence scan (AID 1110). As to conditions: LEFTY2 binding, higher = more signal.
The target of assay [4] is Calmodulin-1 (Homo sapiens) (UniProt P0DP23). The assay is described as follows: CALM1 binders on microarrays, EGTA buffer, profiling panel, biochemical, small-molecule microarray, Cy5-labelled CALM1 (AID 1111).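 Note: labelled calmodulin applied in Tris saline Tween buffer holding calcium plus EGTA and DTT.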 The note with it: Cy5-CALM1 binding fluorescence, higher = more signal.
Assay [5] has the same target. Nature of the assay: calcium-bound CALM1 binders on microarrays, profiling panel, artefact control for SMM control-protein annotation, biochemical, small-molecule microarray, Cy5-labelled CALM1, plus calcium (AID 1112).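 Note: score merges spot fluorescence with signal to noise from triplicate slides.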 As to conditions: Cy5-CALM1 binding fluorescence, higher = more signal.
Assay [6] in a line: small-molecule microarray binders of probe aWnt5a, primary screen, biochemical, biotinylated probe, 635/667 nm fluorescence (AID 1113).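 Note: score merges 667 nm fluorescence intensity with signal-to-noise per printed feature.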 The note with it: higher = more signal.
A short description of assay [7]: small-molecule microarray binders of probe aShh, primary screen, biochemical, biotinylated probe, 635/667 nm fluorescence (AID 1114).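 Note: probe is biotin-labelled aShh protein from a stem cell growth factor screen; measures binding of labelled protein to compounds printed on the slide; score merges feature fluorescence at 667 nm with signal-to-noise.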 The note with it: higher = more signal.
Assay [8] can be described thus: small-molecule microarray binders of probe aNog, primary screen, biochemical, biotinylated probe, 635/667 nm fluorescence (AID 1115).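 Note: probe is biotinylated aNog protein used at 0.15 µg/mL for 1 h at 4 C; z-score combines 667 nm fluorescence of each spot with its signal to noise.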 The note with it: higher = more signal.
Assay [9] addresses Torsin-1A-interacting protein 1 (Homo sapiens) (UniProt Q5JTV8). Nature of the assay: LAP1 binders from COS7 cell lysate, primary screen, small-molecule microarray, 635/667 nm fluorescence (AID 1116). The note with it: COS7-hLAP1 lysate binding, 635 nm fluorescence, higher = more signal.
Assay [10] deals with Alpha-bungarotoxin (Bungarus multicinctus) (UniProt P60615). Nature of the assay: alpha-bungarotoxin binders on microarray, profiling panel, artefact control for SMM control protein annotation, biochemical, small-molecule microarray, Alexa647 label, 635/667 nm fluorescence (AID 1117). As to conditions: alpha-BTX-A647 binding fluorescence, higher = more signal.
Alpha-bungarotoxin (Bungarus multicinctus), sequence (P60615 whole entry, looked up): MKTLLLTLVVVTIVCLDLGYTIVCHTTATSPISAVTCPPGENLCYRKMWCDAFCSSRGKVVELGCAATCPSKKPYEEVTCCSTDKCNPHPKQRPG

Torsin-1A-interacting protein 1 (Homo sapiens), sequence (Q5JTV8 whole entry, looked up): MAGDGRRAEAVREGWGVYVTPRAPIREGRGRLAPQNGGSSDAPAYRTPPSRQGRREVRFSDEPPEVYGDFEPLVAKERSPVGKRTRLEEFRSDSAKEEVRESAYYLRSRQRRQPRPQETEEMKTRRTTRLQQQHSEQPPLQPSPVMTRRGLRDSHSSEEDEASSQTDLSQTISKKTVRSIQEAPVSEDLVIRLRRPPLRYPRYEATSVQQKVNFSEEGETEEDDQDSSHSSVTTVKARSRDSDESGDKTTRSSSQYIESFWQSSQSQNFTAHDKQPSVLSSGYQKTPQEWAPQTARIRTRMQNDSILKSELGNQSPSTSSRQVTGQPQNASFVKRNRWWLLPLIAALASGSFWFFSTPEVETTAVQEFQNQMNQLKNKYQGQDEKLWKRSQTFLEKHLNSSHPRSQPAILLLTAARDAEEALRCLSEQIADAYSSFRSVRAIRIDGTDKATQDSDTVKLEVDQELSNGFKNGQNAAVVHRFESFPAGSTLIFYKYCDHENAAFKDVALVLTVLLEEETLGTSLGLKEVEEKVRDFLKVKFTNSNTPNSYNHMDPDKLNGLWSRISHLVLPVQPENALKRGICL
Left-right determination factor 2 (Homo sapiens), sequence (O00292 whole entry, looked up): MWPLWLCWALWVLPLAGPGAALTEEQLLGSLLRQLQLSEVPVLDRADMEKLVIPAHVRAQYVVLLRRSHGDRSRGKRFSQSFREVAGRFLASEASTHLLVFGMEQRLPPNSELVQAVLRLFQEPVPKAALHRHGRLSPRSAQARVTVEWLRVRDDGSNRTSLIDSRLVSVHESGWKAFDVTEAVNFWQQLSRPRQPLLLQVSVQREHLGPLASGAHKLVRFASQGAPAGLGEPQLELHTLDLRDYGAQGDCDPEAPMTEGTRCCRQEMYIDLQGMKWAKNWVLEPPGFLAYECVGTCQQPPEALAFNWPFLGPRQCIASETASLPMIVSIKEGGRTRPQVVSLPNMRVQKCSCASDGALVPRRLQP

With `O=C1NC(=O)C2C1C=CC(C(O)c1cccc3ccccc13)N2Nc1ccc(Cl)cc1Cl` (stereo not given), the composite z-score in [1] was 1.38; in assay [3], -0.908; in [4], 1.49; in assay [5], 0.973; in assay [6], 0.0654; in [7], 0.481. In addition, the values for the composite z-score in assay [8], in [9] and in [10] were 1.4, 0.723 and 1.1, respectively. Further, the z-score in [2] is -0.445.
`COC(=O)CCCCCCC(=O)Nc1ccc(NC(=O)CCCC[P+](c2ccccc2)(c2ccccc2)c2ccccc2)cc1`: the composite z-score in [1] is -0.0924; in assay [3] it was 0.749; in [4], -0.0302; in [5], -0.516; in assay [6], -0.0751; in assay [7], -0.147. Also, the composite z-score in assay [8] is -0.209; in [9], 0.533; in [10] it was -0.573. Besides, the z-score in assay [2] was found to be 0.319.
For `CCOC(=O)C[C@H]1[C@H](OC(=O)c2cc3ccccc3oc2=O)[C@@H](NC(=O)c2ccc(-c3ccccc3)cc2)c2cc(OCCCO)ccc2N1C(=O)c1ccccc1`, the composite z-score was 1.4 in assay [1]; 1.16 in assay [3]; 0.536 in [4]; -0.15 in assay [5]; -0.0203 in [6]; 0.199 in assay [7]. Further, the composite z-score in [8] worked out at 0.161; in [9], 0.959; in assay [10], 0.727. The z-score in assay [2] was -0.659.
For the compound `CC(=O)NCCCC[C@@H]1NC(=O)[C@@H]2C[C@H](C(=O)NCCCC[N+](C)(C)C)[C@H](c3ccc(O)cc3)N2C1=O`, the composite z-score in assay [1] was 0.364; in assay [3], 1.35; in assay [4], -0.206; in assay [5], 0.32; in assay [6], -0.0758; in [7], 0.366. Also, the composite z-score was 0.33 in [8], 1.06 in assay [9] and 1.57 in [10]. Besides, the z-score in assay [2] is -0.307.
As for `COCCOC(=O)N1C(=O)[C@@]2(c3cc(C#CC4=CCCCC4)ccc31)[C@H](C(N)=O)[C@H]1C(=O)O[C@H](c3ccccc3)[C@H](c3ccccc3)N1[C@@H]2c1ccccc1OCCO`, the composite z-score in assay [1] was 0.22; in [3] it was 0.423; in assay [4] it was 0.994; in assay [5], -0.121; in assay [6], 0.0839; in assay [7], 0.173. Moreover, the composite z-score in assay [8] turned out to be 0.0157; in assay [9] it was 1.25; in [10], 1.69. For the same compound, in [2], the z-score is -3.15.
For `CN(C)CCCCNC(=O)[C@@H]1C[C@@H]2C(=O)N[C@@H](Cc3ccccc3)C(=O)N2[C@@H]1c1cccc(OCCO)c1`, the composite z-score was 1.34 in assay [1]; 1.24 in assay [3]; -0.349 in [4]; -0.125 in assay [5]; -0.127 in [6]; 0.0952 in [7]. In addition, the composite z-score in assay [8] is -0.0721; in assay [9] it was 0.0715; in assay [10], 0.612. The compound further yielded a z-score in assay [2] of 4.01.
On to `C=CCOC(=O)[C@H]1[C@@H]2C(=O)O[C@@H](c3ccccc3)[C@@H](c3ccccc3)N2[C@@H](c2ccc(OCCOC(=O)[C@@H]3C[C@@H]4C(=O)N[C@@H](CCCCN(C)C)C(=O)N4[C@@H]3c3ccc(O)cc3)cc2)[C@]12C(=O)Nc1ccccc12`, for which the composite z-score in assay [1] was -0.541; in assay [3] it was 1.08; in assay [4] it was -1.35; in assay [5], -1.07; in [6] it was -0.124; in [7], -0.0709. For the same compound, the results for the composite z-score in assay [8], in assay [9] and in [10] were -0.106, 1.17 and -0.23, respectively. This compound displayed a z-score in [2] of -2.88.
`Cc1cc(C)cc(N2C(=O)CSC2c2cccc([N+](=O)[O-])c2)c1` (stereo not given): the composite z-score stood at 0.0826 in [1]; 0.571 in assay [3]; 1.6 in assay [4]; 0.463 in [5]; 0.0873 in assay [6]; 0.0815 in assay [7]. For the same compound, the composite z-score came out at 0.0373 in assay [8], 0.516 in assay [9] and 1.7 in [10]. In [2], this compound showed a z-score of -1.26.
Regarding `CCCNC(=O)[C@@H]1c2ccccc2C(=O)N(C(C)C)[C@H]1c1ccc(CO)cc1`, the composite z-score in assay [1] was 0.123; in assay [3], -0.378; in [4], -0.193; in assay [5], 0.0439; in assay [6], -0.104; in assay [7], 0.0062. The figures for the composite z-score in assay [8], in [9] and in [10] were -0.287, 0.625 and -0.182, respectively. Further, the z-score in assay [2] is -0.362.
Take `O=C1c2ccccc2[C@](Cc2ccccc2I)(C(=O)NCC(F)(F)F)[C@H](c2ccc(CO)cc2)N1C1CCCCC1`: the composite z-score in assay [1] is 1.27; in assay [3] it was 0.133; in [4], 1.53; in assay [5], 0.486; in assay [6], -0.0405; in [7], 0.0611. The values for the composite z-score in assay [8], in assay [9] and in assay [10] were 0.128, -0.229 and 1.51, respectively. Besides, the z-score in assay [2] was -1.21.
Turning to `O=C1C=C(c2ccccc2)C(=O)c2ccc([C@H]3Oc4ccccc4S(=O)(=O)N4CCC[C@@H]34)cc21`, the composite z-score in assay [1] was -1.08; in assay [3], -0.272; in assay [4], -0.623; in assay [5] it was -0.351; in assay [6], -0.172; in assay [7], -0.117. Also, the composite z-score in [8] was -0.23; in assay [9], -0.239; in assay [10], -0.0257. This compound came in with a z-score in assay [2] of -4.28.
`O=C1C2C=CC(C(O)c3ccccc3)N(Nc3ccccc3F)C2C(=O)N1c1ccccc1` (stereo not given): the composite z-score was 0.188 in assay [1]; -0.0935 in assay [3]; 0.0824 in [4]; -0.537 in [5]; -0.15 in [6]; -0.0626 in [7]. The composite z-score is -0.341 in assay [8], 0.178 in [9] and 0.204 in assay [10]. In assay [2], this compound came in with a z-score of -0.384.
Regarding `CC(CO)N1C(=O)[C@@H]2[C@H]3C(=O)OCC=C[C@H]3OC23C=CCN(Cc2ccccc2)C(=O)[C@@H]13` (stereo not given in full), the composite z-score was -1.13 in assay [1]; -0.509 in [3]; -0.216 in assay [4]; -0.324 in [5]; 0.206 in assay [6]; -0.211 in [7]. For the same compound, the composite z-score in [8] was -0.273; in assay [9] it was -0.5; in assay [10], -0.221. In [2], this compound showed a z-score of -0.254.
With `OCC1CC(c2ccccc2)=NO1` (stereo not given), the composite z-score is -1.07 in assay [1]; 0.43 in [3]; -0.759 in [4]; -0.445 in [5]; -0.0084 in assay [6]; -0.248 in assay [7]. In addition, the composite z-score in assay [8] was 0.21; in assay [9], 0.19; in assay [10] it was -0.0251. The z-score in [2] was 0.381.
On to `CC(C)Cc1ccc(CN2CC[C@@H](NC(=O)Nc3ccccc3)C2)cc1`, for which the composite z-score in assay [1] is -0.709; in [3] it was 0.463; in assay [4], -0.433; in [5], 0.0615; in [6], -0.0202; in assay [7], -0.221. In addition, the composite z-score is -0.164 in assay [8], -0.311 in assay [9] and 0.166 in assay [10]. The compound also displayed a z-score in assay [2] of -4.9.
Take `OCCCC1=CC(c2ccc(CN3CCCC3)cc2)N(Cc2sc3ccccc3c2Cl)CC1` (stereo not given): the composite z-score in assay [1] is 1.32; in assay [3] it was 0.758; in assay [4], 0.325; in [5], -0.585; in assay [6] it was -0.113; in [7], 0.0899. Also, the composite z-score in assay [8] is 0.507; in [9] it was -0.0337; in [10], 0.827. This compound also yielded a z-score in [2] of -4.17.
As to `CC(C)C(CO)N1C(=O)[C@@H]2C3C(=O)OCCC/C=C\[C@H]3OC23C=CCN(C(C)(C)C)C(=O)[C@@H]13` (stereo not given in full), the composite z-score in [1] is -0.0297; in assay [3] it was -0.383; in assay [4] it was -0.903; in assay [5] it was -0.804; in [6], -0.124; in [7] it was 0.0141. Besides, the composite z-score was -0.368 in [8], -0.24 in [9] and -1.54 in assay [10]. In assay [2], the z-score was -0.57.
